Experimental data reported in the supplement of paper PMC11732987, “Enantioselective OTUD7B fragment discovery through chemoproteomics screening and high-throughput optimisation” (Communications Chemistry, 2025).

How the values were obtained:
Assay in all cases: log2 ratio of Biotin-Ahx-Ub-VS probe labelling (fragment/DMSO); higher = less target engagement (more negative = stronger competition), active = hit call of the paper (q ≤ 0.05, log2 ratio ≤ -1)
Conditions in all cases: compound concentration: 200 uM; treatment time: 3 h
USP34 = USP34 (UniProt Q70CQ2)
Chain of USP34 (Q70CQ2 whole entry, the tested form may be a part): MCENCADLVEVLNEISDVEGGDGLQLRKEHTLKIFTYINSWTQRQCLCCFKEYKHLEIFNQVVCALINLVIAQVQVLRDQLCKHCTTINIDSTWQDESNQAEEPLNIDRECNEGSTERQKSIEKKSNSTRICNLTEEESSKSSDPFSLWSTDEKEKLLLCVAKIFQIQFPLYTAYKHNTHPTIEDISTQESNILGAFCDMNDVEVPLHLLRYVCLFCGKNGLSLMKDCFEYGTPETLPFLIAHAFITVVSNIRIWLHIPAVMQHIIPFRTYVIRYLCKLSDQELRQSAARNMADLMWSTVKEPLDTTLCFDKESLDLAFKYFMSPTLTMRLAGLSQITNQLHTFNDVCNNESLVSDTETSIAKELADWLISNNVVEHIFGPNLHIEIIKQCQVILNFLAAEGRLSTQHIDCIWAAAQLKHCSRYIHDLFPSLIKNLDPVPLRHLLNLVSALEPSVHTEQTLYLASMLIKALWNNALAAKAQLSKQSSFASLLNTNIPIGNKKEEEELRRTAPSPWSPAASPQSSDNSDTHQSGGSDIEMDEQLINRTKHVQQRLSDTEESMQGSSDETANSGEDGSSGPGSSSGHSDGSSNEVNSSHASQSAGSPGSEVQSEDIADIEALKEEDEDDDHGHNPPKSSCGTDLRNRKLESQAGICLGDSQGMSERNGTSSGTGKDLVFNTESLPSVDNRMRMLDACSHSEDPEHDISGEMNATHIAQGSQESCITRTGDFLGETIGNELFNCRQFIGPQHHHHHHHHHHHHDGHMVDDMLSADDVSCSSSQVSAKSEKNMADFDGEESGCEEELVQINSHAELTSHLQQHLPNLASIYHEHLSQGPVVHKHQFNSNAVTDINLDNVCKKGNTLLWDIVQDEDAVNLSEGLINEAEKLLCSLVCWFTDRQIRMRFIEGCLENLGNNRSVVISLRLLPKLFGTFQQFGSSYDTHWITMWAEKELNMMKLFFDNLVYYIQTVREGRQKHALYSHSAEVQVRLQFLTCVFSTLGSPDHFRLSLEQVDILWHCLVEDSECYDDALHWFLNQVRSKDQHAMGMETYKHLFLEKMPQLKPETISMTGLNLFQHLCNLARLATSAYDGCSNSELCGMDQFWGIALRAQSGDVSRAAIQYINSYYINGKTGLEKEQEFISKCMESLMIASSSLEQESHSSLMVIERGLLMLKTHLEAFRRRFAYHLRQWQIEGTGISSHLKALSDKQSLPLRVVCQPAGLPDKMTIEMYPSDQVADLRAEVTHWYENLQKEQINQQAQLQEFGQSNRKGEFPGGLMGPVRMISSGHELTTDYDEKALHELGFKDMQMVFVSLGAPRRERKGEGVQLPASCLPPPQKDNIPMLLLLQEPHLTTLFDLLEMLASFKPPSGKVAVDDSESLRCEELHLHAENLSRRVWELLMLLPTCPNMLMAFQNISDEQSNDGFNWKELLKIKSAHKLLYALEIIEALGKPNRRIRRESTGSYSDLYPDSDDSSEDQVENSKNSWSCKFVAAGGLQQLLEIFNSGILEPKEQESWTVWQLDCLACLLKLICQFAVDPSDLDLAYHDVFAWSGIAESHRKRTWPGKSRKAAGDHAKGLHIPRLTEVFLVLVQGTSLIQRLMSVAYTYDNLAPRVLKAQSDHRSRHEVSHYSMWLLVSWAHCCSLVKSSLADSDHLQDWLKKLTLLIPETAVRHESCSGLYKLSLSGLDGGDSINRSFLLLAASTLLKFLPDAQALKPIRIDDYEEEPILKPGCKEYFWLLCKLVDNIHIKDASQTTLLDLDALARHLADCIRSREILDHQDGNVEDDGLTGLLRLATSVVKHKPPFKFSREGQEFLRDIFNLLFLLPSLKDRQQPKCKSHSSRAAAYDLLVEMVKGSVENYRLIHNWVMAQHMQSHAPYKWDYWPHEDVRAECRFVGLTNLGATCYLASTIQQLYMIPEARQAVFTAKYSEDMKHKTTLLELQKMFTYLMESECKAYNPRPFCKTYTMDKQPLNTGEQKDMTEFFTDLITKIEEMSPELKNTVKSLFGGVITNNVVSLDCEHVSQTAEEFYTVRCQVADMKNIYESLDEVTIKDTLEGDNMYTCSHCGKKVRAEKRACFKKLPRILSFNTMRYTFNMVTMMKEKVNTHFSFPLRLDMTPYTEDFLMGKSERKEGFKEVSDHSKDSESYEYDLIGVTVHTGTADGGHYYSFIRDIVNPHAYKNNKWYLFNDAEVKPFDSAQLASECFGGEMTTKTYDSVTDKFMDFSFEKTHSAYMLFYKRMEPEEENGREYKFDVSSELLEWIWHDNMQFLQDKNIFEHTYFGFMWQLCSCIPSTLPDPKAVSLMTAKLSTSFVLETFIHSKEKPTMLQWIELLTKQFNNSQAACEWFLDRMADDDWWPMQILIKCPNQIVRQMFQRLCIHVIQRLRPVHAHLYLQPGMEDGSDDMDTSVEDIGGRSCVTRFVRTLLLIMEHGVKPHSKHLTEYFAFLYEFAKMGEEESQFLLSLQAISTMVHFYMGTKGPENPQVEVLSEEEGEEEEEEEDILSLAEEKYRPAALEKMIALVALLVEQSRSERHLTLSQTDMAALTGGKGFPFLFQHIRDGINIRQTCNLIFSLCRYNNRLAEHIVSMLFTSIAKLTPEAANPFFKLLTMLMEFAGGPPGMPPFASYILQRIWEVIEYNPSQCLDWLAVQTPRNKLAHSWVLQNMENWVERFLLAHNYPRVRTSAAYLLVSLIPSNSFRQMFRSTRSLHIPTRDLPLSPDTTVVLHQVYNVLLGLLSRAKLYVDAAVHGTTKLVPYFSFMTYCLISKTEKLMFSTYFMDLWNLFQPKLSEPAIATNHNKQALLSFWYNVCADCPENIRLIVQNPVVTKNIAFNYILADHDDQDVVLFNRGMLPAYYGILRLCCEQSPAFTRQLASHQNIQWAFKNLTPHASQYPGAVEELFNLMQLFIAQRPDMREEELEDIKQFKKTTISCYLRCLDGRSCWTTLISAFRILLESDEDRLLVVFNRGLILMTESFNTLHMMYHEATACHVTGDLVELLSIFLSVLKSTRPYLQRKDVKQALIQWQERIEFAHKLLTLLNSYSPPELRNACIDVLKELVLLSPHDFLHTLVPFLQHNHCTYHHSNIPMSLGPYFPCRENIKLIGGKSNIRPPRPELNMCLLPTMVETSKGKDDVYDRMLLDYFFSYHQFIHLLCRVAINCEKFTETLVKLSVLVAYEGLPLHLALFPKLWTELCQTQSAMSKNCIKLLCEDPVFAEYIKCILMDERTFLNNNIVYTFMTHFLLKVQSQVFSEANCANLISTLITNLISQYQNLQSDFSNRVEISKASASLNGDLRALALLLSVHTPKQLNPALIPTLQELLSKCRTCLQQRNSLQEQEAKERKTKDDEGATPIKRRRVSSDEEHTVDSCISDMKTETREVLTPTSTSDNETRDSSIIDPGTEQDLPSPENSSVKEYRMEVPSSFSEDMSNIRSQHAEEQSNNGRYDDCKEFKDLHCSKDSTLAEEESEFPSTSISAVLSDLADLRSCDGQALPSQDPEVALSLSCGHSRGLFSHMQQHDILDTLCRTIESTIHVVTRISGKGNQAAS
In short: (§1)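 Labelled DUBs from HEK293T lysate were NeutrAvidin-enriched, digested with LysC and trypsin, and run by diaPASEF LC-MS/MS. Before that, each 495 µg sample in Tris/CHAPS/IGEPAL buffer with protease inhibitors was treated in triplicate with fragment at 200 µM or vehicle for 3 h, then with Biotin-Ahx-Ub-VS at 0.5 µM final for 1 h. Values are average log2 ratios of fragment over vehicle by unpaired t-test, based on global-median-normalised Spectronaut label-free quantities from proteins with ≥2 unique peptides.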

USP36 = target: T1, USP36 (UniProt Q9P275)
T1 sequence (whole entry): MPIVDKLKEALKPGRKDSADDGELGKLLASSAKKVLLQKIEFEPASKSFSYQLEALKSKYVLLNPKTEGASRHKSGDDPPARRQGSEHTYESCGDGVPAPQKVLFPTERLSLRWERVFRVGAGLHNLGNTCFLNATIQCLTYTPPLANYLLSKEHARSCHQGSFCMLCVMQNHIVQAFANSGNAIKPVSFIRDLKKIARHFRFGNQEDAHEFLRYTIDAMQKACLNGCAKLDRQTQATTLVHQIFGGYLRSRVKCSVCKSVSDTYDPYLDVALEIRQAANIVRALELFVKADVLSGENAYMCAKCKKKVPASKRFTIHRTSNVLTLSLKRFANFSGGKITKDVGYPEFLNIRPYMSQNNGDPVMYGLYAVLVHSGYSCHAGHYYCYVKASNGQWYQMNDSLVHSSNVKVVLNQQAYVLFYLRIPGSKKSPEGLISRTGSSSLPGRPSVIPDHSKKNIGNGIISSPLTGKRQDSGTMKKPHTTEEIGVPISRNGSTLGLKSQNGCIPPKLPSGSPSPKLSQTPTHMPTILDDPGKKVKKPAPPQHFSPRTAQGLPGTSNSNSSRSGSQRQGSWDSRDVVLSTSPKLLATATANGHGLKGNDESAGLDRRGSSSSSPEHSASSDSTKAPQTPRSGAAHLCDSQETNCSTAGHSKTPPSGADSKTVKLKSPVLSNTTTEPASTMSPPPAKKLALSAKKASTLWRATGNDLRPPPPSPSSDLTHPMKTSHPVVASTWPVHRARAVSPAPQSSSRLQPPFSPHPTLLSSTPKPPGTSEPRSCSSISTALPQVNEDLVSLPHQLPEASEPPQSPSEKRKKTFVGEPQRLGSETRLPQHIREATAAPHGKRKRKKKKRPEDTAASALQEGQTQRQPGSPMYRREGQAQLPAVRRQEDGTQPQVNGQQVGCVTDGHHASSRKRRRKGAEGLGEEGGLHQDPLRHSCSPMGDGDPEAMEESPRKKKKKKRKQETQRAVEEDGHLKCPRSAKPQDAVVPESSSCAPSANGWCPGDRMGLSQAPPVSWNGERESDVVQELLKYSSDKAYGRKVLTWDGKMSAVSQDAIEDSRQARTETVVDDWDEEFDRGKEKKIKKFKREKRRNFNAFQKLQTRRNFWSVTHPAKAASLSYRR
In short: as §1

USP38 = target: T2, USP38 (UniProt Q8NB14)
T2 sequence (whole entry): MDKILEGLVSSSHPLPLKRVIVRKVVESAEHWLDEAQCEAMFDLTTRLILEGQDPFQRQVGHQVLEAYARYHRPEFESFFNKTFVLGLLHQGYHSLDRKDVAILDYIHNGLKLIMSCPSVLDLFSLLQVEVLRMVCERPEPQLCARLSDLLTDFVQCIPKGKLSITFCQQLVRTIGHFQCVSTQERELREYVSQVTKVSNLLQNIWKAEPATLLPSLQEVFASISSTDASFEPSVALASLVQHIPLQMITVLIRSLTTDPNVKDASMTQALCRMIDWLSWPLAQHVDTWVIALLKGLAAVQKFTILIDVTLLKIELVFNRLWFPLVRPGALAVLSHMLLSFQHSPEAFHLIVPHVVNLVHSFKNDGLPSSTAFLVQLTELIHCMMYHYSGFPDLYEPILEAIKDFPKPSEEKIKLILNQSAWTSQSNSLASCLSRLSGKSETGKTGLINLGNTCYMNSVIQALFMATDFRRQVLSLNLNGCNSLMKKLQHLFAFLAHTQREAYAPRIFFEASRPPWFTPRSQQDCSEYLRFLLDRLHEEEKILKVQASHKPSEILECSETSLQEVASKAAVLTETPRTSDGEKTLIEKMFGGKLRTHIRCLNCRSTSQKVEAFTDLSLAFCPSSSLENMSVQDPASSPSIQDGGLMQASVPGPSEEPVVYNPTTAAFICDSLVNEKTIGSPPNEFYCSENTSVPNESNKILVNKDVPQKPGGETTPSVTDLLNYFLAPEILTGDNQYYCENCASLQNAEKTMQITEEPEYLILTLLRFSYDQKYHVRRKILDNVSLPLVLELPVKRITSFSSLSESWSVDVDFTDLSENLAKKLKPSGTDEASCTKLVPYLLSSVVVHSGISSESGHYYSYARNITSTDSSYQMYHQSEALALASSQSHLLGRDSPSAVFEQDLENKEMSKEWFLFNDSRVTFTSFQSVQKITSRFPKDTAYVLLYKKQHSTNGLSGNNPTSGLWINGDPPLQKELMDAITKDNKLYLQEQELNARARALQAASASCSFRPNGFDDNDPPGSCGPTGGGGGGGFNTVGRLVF
In short: as §1

USP39 = target: T3, USP39 (UniProt Q53GS9)
T3 sequence (whole entry): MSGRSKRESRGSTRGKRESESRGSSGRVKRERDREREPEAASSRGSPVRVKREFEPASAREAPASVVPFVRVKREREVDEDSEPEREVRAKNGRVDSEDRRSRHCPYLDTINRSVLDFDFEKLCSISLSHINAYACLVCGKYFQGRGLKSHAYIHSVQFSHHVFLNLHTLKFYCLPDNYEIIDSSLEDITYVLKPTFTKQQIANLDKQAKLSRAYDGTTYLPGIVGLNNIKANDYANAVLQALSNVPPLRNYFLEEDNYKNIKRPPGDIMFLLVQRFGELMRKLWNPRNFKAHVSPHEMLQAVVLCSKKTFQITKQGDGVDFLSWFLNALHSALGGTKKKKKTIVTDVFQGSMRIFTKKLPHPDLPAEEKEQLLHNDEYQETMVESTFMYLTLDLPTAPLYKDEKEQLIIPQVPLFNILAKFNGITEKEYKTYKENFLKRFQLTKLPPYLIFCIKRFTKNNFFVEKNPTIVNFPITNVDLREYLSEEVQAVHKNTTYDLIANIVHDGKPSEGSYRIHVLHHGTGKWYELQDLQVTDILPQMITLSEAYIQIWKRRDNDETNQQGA
In short: as §1

USP4 = target: T4, USP4 (UniProt Q13107)
T4 sequence (whole entry): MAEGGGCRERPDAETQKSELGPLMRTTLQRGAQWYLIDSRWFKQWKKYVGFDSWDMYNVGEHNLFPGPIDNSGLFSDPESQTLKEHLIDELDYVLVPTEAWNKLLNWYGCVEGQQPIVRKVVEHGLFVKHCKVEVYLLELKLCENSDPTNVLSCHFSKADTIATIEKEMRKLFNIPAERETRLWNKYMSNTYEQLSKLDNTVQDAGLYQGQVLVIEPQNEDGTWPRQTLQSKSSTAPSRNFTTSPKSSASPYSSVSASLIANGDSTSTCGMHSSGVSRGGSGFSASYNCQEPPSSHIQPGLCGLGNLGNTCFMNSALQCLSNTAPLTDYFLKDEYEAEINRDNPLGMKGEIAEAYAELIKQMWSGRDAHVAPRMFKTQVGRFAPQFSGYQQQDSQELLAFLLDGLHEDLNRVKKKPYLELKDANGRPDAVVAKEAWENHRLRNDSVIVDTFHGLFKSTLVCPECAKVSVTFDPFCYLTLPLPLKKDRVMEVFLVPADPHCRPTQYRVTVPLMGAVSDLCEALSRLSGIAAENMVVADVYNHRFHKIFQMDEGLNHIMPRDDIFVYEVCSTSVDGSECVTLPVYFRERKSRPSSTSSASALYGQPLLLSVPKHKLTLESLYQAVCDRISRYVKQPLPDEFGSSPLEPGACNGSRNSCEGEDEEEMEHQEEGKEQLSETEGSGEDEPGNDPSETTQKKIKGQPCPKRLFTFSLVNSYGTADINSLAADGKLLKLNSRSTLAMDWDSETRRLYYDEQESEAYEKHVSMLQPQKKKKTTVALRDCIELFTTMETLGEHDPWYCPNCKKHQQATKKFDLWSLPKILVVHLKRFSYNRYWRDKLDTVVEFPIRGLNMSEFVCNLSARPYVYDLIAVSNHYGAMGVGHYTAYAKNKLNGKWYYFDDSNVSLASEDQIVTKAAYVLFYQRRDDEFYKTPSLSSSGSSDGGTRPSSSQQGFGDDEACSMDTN
In short: as §1

Measured: log2 ratio of Biotin-Ahx-Ub-VS probe labelling

O=C(CCl)Nc1nnc(CC(F)(F)F)o1
inactive: USP34 0.146 | USP36 -0.182 | USP38 -0.0633 | USP39 0.00671 | USP4 -0.0637
